aSyn UTR inh: 5' untranslated region of α-synuclein, MLPCN primary screen; inhibition, % (tested at 7.5 µM); hit rate 0.82% among 300,000; AID 1813; alpha-synuclein 5'UTR reporter, inhibitor activity; in the data active = inhibition above about 60%; inconclusive = no clear call, values can overlap the other calls;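 note: H4 neuroglioblastoma cells stably carrying SNCA 5'UTR luciferase fusion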
Ba/F3 V617F tox: loss of viability in JAK2V617F-driven Ba/F3 cells; Ba/F3 EpoR-JAK2V617F viability, ATP luminescence; inhibition, % at 5.6 µM; hit rate 1.1% among 220,000; AID 1446;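 active = inhibition above the campaign mean plus 3 SD over all tested compounds, cut at about 24% in these data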;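 note: cytokine-independent growth of Ba/F3 cells driven by EpoR plus mutant JAK2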
APP transl inh: APP translation inhibition | SH-SY5Y APP 5'UTR-luciferase reporter, luminescence | inhibition, % at 2 µM | AID 1285 | hit rate 0.82% among 190,000;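 active = inhibition above a set limit, derived from the sample mean plus 3 SD, cut at about 45% in these data; inconclusive = one replicate passes the limit while the other fails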
IEC-6 tox: kills IEC-6 intestinal cells in KLF5 counter-screen. IEC-6 cytotoxicity, luminescence viability. inhibition, % at 5 µM. hit rate 0.78% among 290,000. AID 1825; in the data active = inhibition above about 22%
KLF5 inh: suppresses KLF5 promoter-driven expression | DLD-1 KLF5 promoter-luciferase reporter, luminescence | hit rate 0.23% among 290,000 | AID 1700 | inhibition, % at 5 µM;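 active = inhibition above a per-plate limit of that plate's mean compound inhibition plus 3 SD, cut at about 60% in these data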;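 note: higher means less KLF5 promoter-driven luciferase light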
BaF3 tox: parental Ba/F3 viability inhibition as JAK2V617F counter-screen; CellTiter-Glo ATP luminescence; inhibition, % at 5.6 µM; hit rate 1.1% among 220,000; AID 1486;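 active = inhibition above a per-campaign cutoff, the mean inhibition of all tested compounds plus 3 SD, cut at about 27% in these data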
Each line names hits and unclear results; the compound was inactive in the other large screens. Only some compounds are listed: those with a hit (about 2.2% of all), similar ones and a draw of the others.

O=C1C2C3C=CC(C3)C2C(=O)N1/N=C/c1cn(Cc2ccc(F)cc2)c2ccccc12 (stereo unspecified)	none
CCc1ccc2nc(SCC(=O)N3CC(=O)Nc4ccccc43)c(C#N)cc2c1	APP transl inh 94
Cn1c(=O)c(-c2ccccc2[N+](=O)[O-])c(Cl)c2ccccc21	none (no result: Ba/F3 V617F tox, APP transl inh, BaF3 tox)
COc1ccc(CN2CCN(Cc3cc4ccccc4o3)CC2CCO)cc1C (stereo unspecified)	none (no result: Ba/F3 V617F tox, APP transl inh, BaF3 tox)
CCCn1c(-c2ccc(OC)cc2)nc2ccccc21	Ba/F3 V617F tox 40.4, BaF3 tox 52.1
COc1ccc(C(=O)O/N=C(\N)c2ccccc2)cc1	none (no result: Ba/F3 V617F tox, APP transl inh, BaF3 tox)
COc1ccc(CN2C(=NC(=O)C3CC3)SC3CS(=O)(=O)CC32)cc1 (stereo unspecified)	none (no result: Ba/F3 V617F tox, APP transl inh, BaF3 tox)
Fc1ccc(/C=N/n2cnn(Cc3ccccc3Cl)c2=S)cc1	APP transl inh 62
CCCCOC(=O)C[N+](C)(C)CCOC1CC2CCC1(C)C2(C)C (stereo unspecified)	Ba/F3 V617F tox 54, BaF3 tox 58
O=S(=O)(Nc1ncccn1)c1ccc(NC(=S)N2CCN(Cc3ccc(F)cc3Cl)CC2)cc1	none (no result: Ba/F3 V617F tox, APP transl inh, BaF3 tox)
O=C(COC(=O)c1ccc2ncsc2c1)Nc1ncc(Cl)cc1Cl	none
CCN(CC)c1ccc(C(=O)OCc2cc(=O)oc3cc(O)ccc23)cc1	aSyn UTR inh 117
CCN1CCN(CCCN(Cc2ccco2)C(=S)Nc2ccc(C)c(Cl)c2)CC1	Ba/F3 V617F tox 37.2, BaF3 tox 31.8
CCn1c(SCC(=O)Nc2ccccc2F)nnc1-c1ccoc1C	none (no result: Ba/F3 V617F tox, APP transl inh, BaF3 tox)
CC(=O)c1cc2c(cc1NS(=O)(=O)c1ccc3c(c1)OCCO3)OCO2	none
Fc1ccc(-c2csc3[n+]2CCS3)cc1	none
CC(=O)O[C@H](CC(=O)O)C[N+](C)(C)C	none (no result: Ba/F3 V617F tox, APP transl inh, IEC-6 tox, KLF5 inh, BaF3 tox)
Cc1ccc(S(=O)(=O)CC2CSc3nc4ccccc4n32)cc1 (stereo unspecified)	Ba/F3 V617F tox 58, BaF3 tox 72 (no result: APP transl inh)
CCCCCCCn1c2c(c(=N)c3ccccc31)CCC2	aSyn UTR inh 79, Ba/F3 V617F tox 99, IEC-6 tox 34, BaF3 tox 78
CN1c2ccccc2N(C)C1c1ccc2c(c1)OCO2	Ba/F3 V617F tox 70.7, BaF3 tox 60.6
CCOc1ccc(-n2c(C)cc(/C=N/N(C)C)c2C)cc1	BaF3 tox 36.8
CC(=O)c1ccccc1OCCOCCOCCOc1ccccc1C(C)=O	aSyn UTR inh 67.3
CC(C)(C=O)C1=CC(=O)c2ccccc2C1=O	APP transl inh 80 (no result: aSyn UTR inh)
O=C(c1cc(-c2ccccc2)nc2ccccc12)N1CCc2ccccc2C1	none
CC(C)CNS(=O)(=O)c1ccc(CCC(=O)NCc2ccncc2)cc1	BaF3 tox 89.8
Clc1cccc(-c2nc(-c3ccccn3)no2)c1	aSyn UTR inh 93
CC(C)OCCCNC(=O)C1CCN(S(=O)(=O)c2ccc3nc4c(c(C(=O)O)c3c2)CCCCC4)CC1	none (no result: Ba/F3 V617F tox, APP transl inh, BaF3 tox)
O=c1c2cc3c(=O)n(-c4ccccc4O)c(=O)c3cc2c(=O)n1-c1ccccc1O	none
O=c1[nH]c(CN2CCN(c3ccc(F)cc3)CC2)nc2ccccc12	none
CC(C)Cc1nnc(NC(=O)CCC(=O)N2CCN(Cc3ccccc3)CC2)s1	none (no result: Ba/F3 V617F tox, APP transl inh, BaF3 tox)
O=C(CCc1nnc(-c2ccc(-c3ccccc3)cc2)o1)NCCc1ccccn1	aSyn UTR inh 90.3
COc1ccc(-c2cc3nc(C)cc(N)n3n2)cc1	IEC-6 tox 22.1
COCCCNc1nc(N)c([N+](=O)[O-])c(NC2CCCCC2)n1	aSyn UTR inh 90 (no result: Ba/F3 V617F tox, APP transl inh, BaF3 tox)
Cc1cc(C)c(C(=O)/C=C/c2cccc3ccccc23)c(=O)[nH]1	none (no result: APP transl inh)
COc1ccc2nc(Nc3nc(CSc4nc5ccccc5[nH]4)cc(=O)[nH]3)nc(C)c2c1	aSyn UTR inh 103
NC(=O)c1oc2ccccc2c1NC(=O)c1ccc(F)cc1	none
CCCOc1ccc(/C=N/Nc2cc(N3CCOCC3)ncn2)c(O)c1	KLF5 inh 79 (no result: Ba/F3 V617F tox, APP transl inh, BaF3 tox)
O=C(O)CCc1ccccc1OC(=O)c1ccccc1	none (no result: APP transl inh)
CCC(=O)Nc1c(C#N)c2nc3ccccc3nc2n1C1CCCCC1	none
Cc1ccc(C)c(NC(=O)CN(C)C(=O)COc2cccc3c2OC(C)(C)C3)c1	none (no result: Ba/F3 V617F tox, APP transl inh, IEC-6 tox, KLF5 inh, BaF3 tox)
CCOC(=O)Cn1nnnc1CN(Cc1cccs1)Cc1cc2cc(C)ccc2[nH]c1=O	APP transl inh 62.1
Cc1ccc(N/C(N)=N/c2nc(C)cc(N3CCCCC3)n2)c(C)c1	Ba/F3 V617F tox 71, BaF3 tox 66
CC(C)(C)c1ccc(C(=O)NCC(=O)N/N=C/c2cccnc2)cc1	none (no result: Ba/F3 V617F tox, APP transl inh, BaF3 tox)
CC(/C=N/NC(=O)c1cc(-c2ccncc2)nc2ccccc12)=C\c1ccco1	aSyn UTR inh 86, APP transl inh 88
Cc1ccnc(NC(=O)c2cccc(S(=O)(=O)N3CCN(c4ccc(F)cc4)CC3)c2)c1	none (no result: Ba/F3 V617F tox, APP transl inh, IEC-6 tox, KLF5 inh, BaF3 tox)
Cc1cnc(NC(=O)c2cc3c(s2)CCCC3)s1	aSyn UTR inh 65
C/C(=N\NC(=O)CC#N)C1COc2ccccc2O1 (stereo unspecified)	none
COc1ccccc1NC(=O)CN(c1ccccc1)S(=O)(=O)c1ccccc1	none (no result: Ba/F3 V617F tox, APP transl inh, BaF3 tox)
C=C1c2ccccc2NC(=S)N1Cc1ccc2c(c1)OCO2	none
Cn1c(=O)oc2cc(S(=O)(=O)N3CCCc4ccccc43)ccc21	Ba/F3 V617F tox 55, BaF3 tox 45
COCC(C)NC(=O)NC1(C(F)(F)F)Oc2ccc(Cl)cc2O1 (stereo unspecified)	Ba/F3 V617F tox 38, BaF3 tox 35
N#CCSc1nc2ccccc2c2nc3ccccc3n12	Ba/F3 V617F tox 63.1, BaF3 tox 48.7
Cc1ccc(NC(=O)C2CCCN2C(=O)OC(C)(C)C)cc1C (stereo unspecified)	none (no result: APP transl inh)
CCOc1cc(C(=O)N/N=C/C(Br)=C/c2ccccc2)cc(OCC)c1OCC	aSyn UTR inh 104, APP transl inh 90
COC(=O)c1cn(C(=O)c2ccc(C)cc2C)c2ccccc12	APP transl inh 53.5
Cc1ccc(N=Cc2cc(Cl)cc(Cl)c2O)nc1	none
Oc1nc(Nc2ccc(F)cc2)sc1/C=C1\C=Nc2ccccc21	none (no result: APP transl inh)
Cc1oc(C(=O)Nc2ccc(O)cc2)cc1COc1ccccc1	BaF3 tox 37 (no result: aSyn UTR inh)
COc1ccc(CCN2CC(C(=O)NC3CCCCC3)CC2=O)cc1OC (stereo unspecified)	none
CCN(CC)c1ccc(/C=N/NC(=O)CCC(=O)NCc2ccccc2)c(O)c1	APP transl inh 52
COc1ccccc1N1CCN(C(=O)NC23CC4CC(CC(C4)C2)C3)CC1	none
Oc1ccc2ccccc2c1CN1CCN(c2ccccc2)CC1	none
CCOC(=O)c1[nH]c(C)c(C(=O)N2CCN(c3ccccc3)CC2)c1C	none
CC1CCCCN1C(=O)CCn1c(=S)oc2ccccc21 (stereo unspecified)	BaF3 tox 50.4 (no result: APP transl inh)
CCN1/C(=C/c2ccc3cc(C)ccc3[n+]2C)Sc2ccc3sccc3c21	Ba/F3 V617F tox 78, BaF3 tox 62 (no result: aSyn UTR inh)
Cc1cccc(CC(=O)Nc2ccc(C(=O)N3CCOCC3)cc2)c1	none (no result: Ba/F3 V617F tox, APP transl inh, BaF3 tox)
